Source: PubChem BioAssay (Tox21)
Records with an inconclusive call do not appear. Active and inactive are the calls of the source. Unless noted, calls come from the whole dose curve; as a rule, active = well fitted curve in the direction sought with a large enough effect in the repeat runs; inconclusive = weak or mixed curves; inactive = no such curve, though single readings can be large; an effect the other way counts as inactive or inconclusive.

Tests used:
[1] = qHTS assay to identify small molecule antagonists of the estrogen related receptor (ERR) signaling pathway from Tox21 library - cell viability counter screen (AID 1224834); note: nearly all actives have a fitted effect of over 30% in size
How it was run: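 Counter screen run in ERR cells (2,000 cells/well): cells pre-incubated 6 h, then treated with compounds for 17.5 h at 37 C. Fluorescence was read 30 min after CellTiter-Fluor addition.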

[2] = biological target: Luciferin 4-monooxygenase (Photinus pyralis) (UniProt P08659); assay: qHTS assay to identify small molecule inhibitors of firefly luciferase (AID 1224835); note: nearly all actives have a fitted effect of over 25% in size
Sequence of Luciferin 4-monooxygenase (Photinus pyralis) (P08659 whole entry, looked up): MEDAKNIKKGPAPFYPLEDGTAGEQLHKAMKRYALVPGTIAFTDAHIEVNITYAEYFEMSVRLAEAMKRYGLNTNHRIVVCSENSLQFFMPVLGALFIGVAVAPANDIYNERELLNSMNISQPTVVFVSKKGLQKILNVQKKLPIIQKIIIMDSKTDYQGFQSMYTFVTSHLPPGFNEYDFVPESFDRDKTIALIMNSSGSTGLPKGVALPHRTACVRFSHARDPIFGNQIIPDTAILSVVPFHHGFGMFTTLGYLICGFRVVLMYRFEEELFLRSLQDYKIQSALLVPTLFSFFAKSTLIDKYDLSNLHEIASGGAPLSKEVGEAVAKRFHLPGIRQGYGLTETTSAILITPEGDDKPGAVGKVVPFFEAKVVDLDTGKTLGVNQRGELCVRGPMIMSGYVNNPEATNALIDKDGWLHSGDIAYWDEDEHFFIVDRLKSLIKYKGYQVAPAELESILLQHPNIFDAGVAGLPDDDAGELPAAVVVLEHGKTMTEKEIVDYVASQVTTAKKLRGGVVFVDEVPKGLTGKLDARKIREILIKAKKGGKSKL
How it was run: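 Inhibition of purified Photinus luciferase is measured by luminescence. Substrate levels (D-luciferin, ATP) sit at their KM values. Each compound is tested in a concentration series.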

[3] = qHTS assay to identify small molecule agonists of the constitutive androstane receptor (CAR) signaling pathway - cell viability counter screen (AID 1224836); note: nearly all actives have a fitted effect of over 45% in size
How it was run: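 HepG2 cells stably carrying hCAR and a CYP2B6-2.2kb reporter were plated 4 h, then given compounds at 15 concentrations plus PK11195 (final 0.75 uM). After 23 h at 37 C, viability was read by CellTiter-Fluor fluorescence.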

[4] = qHTS assay to identify small molecule antagonists of the constitutive androstane receptor (CAR) signaling pathway - cell viability counter screen (AID 1224837); note: nearly all actives have a fitted effect of over 45% in size
How it was run: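 CITCO at 50 nM final was added alongside compounds (15 concentrations) to double-stable hCAR/CYP2B6-2.2kb HepG2 cells. Following 23 hr at 37 C, cell viability was quantified by CellTiter-Fluor fluorescence intensity.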

[5] = biological target: Nuclear receptor subfamily 1 group I member 3 (Homo sapiens) (UniProt Q14994); assay: qHTS assay to identify small molecule antagonists of the constitutive androstane receptor (CAR) signaling pathway (AID 1224838); note: nearly all actives have a fitted effect of over 40% in size
Sequence of Nuclear receptor subfamily 1 group I member 3 (Homo sapiens) (Q14994 whole entry, looked up): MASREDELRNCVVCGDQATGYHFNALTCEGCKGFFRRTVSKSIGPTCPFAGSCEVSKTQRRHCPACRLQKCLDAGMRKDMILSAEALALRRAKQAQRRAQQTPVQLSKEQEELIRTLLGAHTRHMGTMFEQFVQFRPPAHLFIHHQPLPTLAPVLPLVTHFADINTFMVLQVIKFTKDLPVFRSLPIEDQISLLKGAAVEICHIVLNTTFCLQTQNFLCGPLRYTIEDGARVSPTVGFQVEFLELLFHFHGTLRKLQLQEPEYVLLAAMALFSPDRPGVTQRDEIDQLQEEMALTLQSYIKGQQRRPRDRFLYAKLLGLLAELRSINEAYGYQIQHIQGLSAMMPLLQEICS
How it was run: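 Inhibition of CITCO-driven (50 nM final) CYP2B6 reporter expression is measured in HepG2 cells stably carrying hCAR. Fifteen compound concentrations are applied for 24 h at 37 C, followed by luciferase luminescence.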

[6] = biological target: Nuclear receptor subfamily 1 group I member 3 (Homo sapiens) (UniProt Q14994); assay: qHTS assay to identify small molecule agonists of the constitutive androstane receptor (CAR) signaling pathway (AID 1224839); note: nearly all actives have a fitted effect of over 15% in size
How it was run: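 HepG2 cells stably expressing hCAR and a CYP2B6-2.2kb luciferase reporter were treated with compounds at 15 concentrations plus 0.75 uM PK11195 (final) for 24 h at 37 C; luminescence was read after ONE-Glo addition.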

[7] = qHTS assay to identify small molecule antagonists of the estrogen related receptor signaling pathway with the pleiotropic PPARgamma coactivator (PGC) from Tox21 10K library - cell viability counter screen (AID 1224840; active = well fitted cell-killing curve with a large enough effect in the repeat runs, not every such curve was filed as active; note: nearly all actives have a fitted effect of over 40% in size)
How it was run: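 Readout: fluorescence intensity from CellTiter-Fluor after 30 min at 37 C/5% CO2. Preceded by 17.5 h treatment of PGC/ERR cells with DMSO-dissolved compounds, added 6 h post-seeding.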

[8] = qHTS assay to identify small molecule antagonists of the estrogen related receptor signaling pathway with the pleiotropic PPARgamma coactivator (PGC) from Tox21 10K library (AID 1224841; call rule not given here; note: actives are mostly falling curves and most rising ones were filed inactive; nearly all actives have a fitted effect of over 50% in size)
How it was run: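 One-Glo luminescence, measured after half an hour at room temperature, quantified reporter output of PGC/ERR cells. These had been plated at 2,000 per well, incubated 6 h, dosed with compounds in DMSO, then kept 18 h at 37 C.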

[9] = qHTS assay to identify small molecule agonists of the estrogen related receptor signaling pathway with the pleiotropic PPARgamma coactivator (PGC) from Tox21 10K library (AID 1224842); note: nearly all actives have a fitted effect of over 15% in size
How it was run: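 Luminescence from One-Glo (30 min, room temperature) measured after PGC/ERR cells had 18 h at 37 C with pinned compound (23 nL in DMSO). Cells had been seeded at 2,000 per well and pre-incubated 6 h.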

[10] = qHTS assay to identify small molecule agonists of the hypoxia (HIF-1) signaling pathway - cell viability counter screen (AID 1224844; calls by dose curve; note: nearly all actives have a fitted effect of over 50% in size)
How it was run: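 In this counter screen, HRE-bla ME-180 cell viability after 17 hrs of compound exposure at 37C was read by CellTiter-Glo luminescence, multiplexed with the beta-lactamase reporter measurement.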

[11] = qHTS assay to identify small molecule agonists of H2AX (AID 1224845; active = well fitted activation curve with a large enough effect in the signal ratio in the repeat runs, not every such curve was filed as active; the % refers to the signal ratio)
How it was run: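 Phospho-H2AX Ser139 measured by HTRF (ex 320 nm; em 665 and 620 nm) after 24 hr antibody incubation. Compounds, 15 concentrations, 0.76% DMSO, were applied to CHO-K1 cells for 3hr at 37C before lysis.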

[12] = qHTS assay to identify small molecule agonists of the hypoxia (HIF-1) signaling pathway (AID 1224846; active = well fitted activation curve with a large enough effect in the signal ratio in the repeat runs, not every such curve was filed as active; the % refers to the signal ratio)
How it was run: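 ME-180 HRE-bla reporter cells; compounds in DMSO, 17 h at 37C; read-out beta-lactamase via CCF4-AM FRET.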

[13] = qHTS assay to identify small molecule agonists of H2AX - cell viability counter screen (AID 1224847; calls by dose curve; note: top concentration of the series differs between compounds; nearly all actives have a fitted effect of over 30% in size)
How it was run: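 Wild-type CHO-K1 cells (10% FBS medium) were plated overnight at 37C, exposed to compounds at 15 concentrations for 3 hr at 37C (0.76% DMSO final), and viability was read as CellTiter-Glo luminescence after 30 min at room temperature.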

[14] = qHTS assay to identify small molecule antagonists of the estrogen related receptor (ERR) signaling pathway from Tox21 library (AID 1224848); note: nearly all actives have a fitted effect of over 50% in size
How it was run: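 Luciferase luminescence (ONE-Glo, 30 min room temperature) was the read-out. Cells of the NTP-supplied ERR line, 2,000 per well, were given 6 h at 37 C before compound addition in DMSO and 18 h exposure at 37 C.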

[15] = qHTS assay to identify small molecule agonists of the estrogen related receptor (ERR) signaling pathway from Tox21 library (AID 1224849; calls by dose curve; note: nearly all actives have a fitted effect of over 15% in size); conditions: ERR reporter cell line, ONE-Glo luciferase, 18 h; at 92.4 µM (top of the series) unless noted
How it was run: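 Luciferase activity in ERR pathway reporter cells served as the agonist readout; exposure lasted 18 h at 37 C, with ONE-Glo detection after 30 min at room temperature.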

[16] = qHTS RealTime-Glo MT Cell Viability Assay in HepG2 cells - 24 hour (AID 1224867); note: nearly all actives have a fitted effect of over 50% in size
How it was run: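 Luminescence read-out: viable HepG2 cells reduce a prosubstrate to a NanoLuc substrate, giving a signal proportional to live cell number. Reads taken at 0, 8, 16, 24, 32 and 40 h of compound exposure at 37 C.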

[17] = qHTS RealTime-Glo MT Cell Viability Assay in HEK293 cells - 32 hour (AID 1224868)
How it was run: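 Nonlytic real-time viability readout: viable cells convert prosubstrate to NanoLuc substrate, giving luminescence proportional to live cell number. HEK293, 600 cells/well, compound added after 5 h, continuous culture at 37 C.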

[18] = A CellTox Green Cytotoxicity Assay to monitor cytotoxicity in HEK293 cells - 0 hour (AID 1224869); note: nearly all actives have a fitted effect of over 50% in size
How it was run: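 Real-time, in one plate: 600 HEK293 cells/well with dead-cell DNA dye, pinned compound after 5 h, 37 C incubation over 40 h; viable cells give no appreciable fluorescence.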

[19] = biological target: Thyrotropin receptor (Homo sapiens) (UniProt P16473); assay: qHTS assay to identify small molecule agonists of the thyroid stimulating hormone receptor (TSHR) signaling pathway (AID 1224843; calls by dose curve; note: nearly all actives have a fitted effect of over 45% in size)
Sequence of Thyrotropin receptor (Homo sapiens) (P16473 whole entry, looked up): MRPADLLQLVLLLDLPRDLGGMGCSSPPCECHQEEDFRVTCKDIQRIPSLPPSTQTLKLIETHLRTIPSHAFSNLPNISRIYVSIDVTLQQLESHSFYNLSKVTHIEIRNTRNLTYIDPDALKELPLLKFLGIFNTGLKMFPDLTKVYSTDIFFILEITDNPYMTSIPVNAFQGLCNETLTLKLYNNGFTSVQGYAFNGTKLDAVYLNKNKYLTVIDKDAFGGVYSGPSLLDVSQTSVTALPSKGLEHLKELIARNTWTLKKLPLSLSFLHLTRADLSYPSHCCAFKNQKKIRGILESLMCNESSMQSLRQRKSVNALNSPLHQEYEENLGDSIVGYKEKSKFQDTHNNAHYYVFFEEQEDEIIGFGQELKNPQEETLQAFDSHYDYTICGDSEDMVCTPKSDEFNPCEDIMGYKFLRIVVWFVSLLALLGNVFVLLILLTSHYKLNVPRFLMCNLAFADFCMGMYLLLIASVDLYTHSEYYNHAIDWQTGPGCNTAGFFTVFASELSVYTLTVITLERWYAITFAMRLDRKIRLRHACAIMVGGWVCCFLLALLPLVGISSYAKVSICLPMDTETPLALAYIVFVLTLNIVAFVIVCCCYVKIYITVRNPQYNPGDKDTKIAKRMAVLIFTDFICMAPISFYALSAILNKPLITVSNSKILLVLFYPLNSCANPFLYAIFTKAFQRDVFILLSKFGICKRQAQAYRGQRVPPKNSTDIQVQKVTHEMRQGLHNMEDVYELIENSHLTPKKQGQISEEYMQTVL
How it was run: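 Agonist activity read as cAMP rise via d2/cryptate HTRF competition, 1 h room-temperature detection, in HEK293 cells expressing TSHR. Fifteen-point titrations, each run in triplicate, with a 30 min room-temperature incubation beforehand.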

[20] = qHTS assay to identify small molecule agonists of the estrogen related receptor signaling pathway with the pleiotropic PPARgamma coactivator (PGC) (AID 1224823)
How it was run: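 Compounds dissolved in DMSO are added by pin tool to PGC/ERR cells that have settled for 6 h, and incubation continues 18 h at 37 C. Reporter output is measured as One-Glo luminescence.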
% is set by controls: 0 for no effect and ±100 for the full control effect.

C[C@@H](Oc1ccc(CNC(=O)c2cccnc2Oc2ccc3c(c2)OCO3)c(F)c1)C(=O)O
inactive: Potency [1] | Potency [2] | Potency [3] | Potency [4] | outcome [5] | Potency [6] | outcome [7] | Potency [8] | outcome [9] | outcome [10] | outcome [11] | outcome [12] | Potency [13] | Potency [14] | activity change, positive = activation [15] 4.43% | outcome [16] | Potency [17] | outcome [18]

OCCC(F)(F)C(F)(F)C(F)(F)C(F)(F)C(F)(F)C(F)(F)C(F)(F)C(F)(F)F
inactive: Potency [1] | Potency [2] | Potency [3] | Potency [4] | outcome [5] | Potency [6] | outcome [7] | Potency [8] | outcome [11] | outcome [12] | Potency [13] | Potency [14] | outcome [16] | outcome [18]

CCCC(=O)C(C)=O
inactive: Potency [1] | Potency [2] | Potency [3] | Potency [4] | outcome [5] | Potency [6] | outcome [7] | Potency [8] | outcome [9] | Potency [19] | outcome [10] | outcome [11] | Potency [14] | activity change, positive = activation [15] 7.37% | outcome [16] | Potency [17] | outcome [18]

CC(=O)N[C@@H](CCC(=O)O)C(=O)O
inactive: Potency [1] | Potency [2] | Potency [3] | Potency [4] | outcome [5] | Potency [6] | outcome [7] | Potency [8] | outcome [9] | Potency [19] | outcome [10] | outcome [11] | outcome [12] | Potency [13] | Potency [14] | activity change, positive = activation [15] 5.46% [at 42.5 µM] | outcome [16] | Potency [17] | outcome [18]

COc1cc(NS(=O)(=O)c2ccc(N)cc2)nc(OC)n1
inactive: Potency [1] | Potency [2] | Potency [3] | Potency [4] | outcome [5] | Potency [6] | outcome [7] | Potency [8] | outcome [9] | outcome [10] | outcome [11] | Potency [13] | Potency [14] | outcome [16] | Potency [17] | outcome [18]

O=C1O[C@@H]2[C@@H](O)[C@H](O)O[C@@H]2[C@H]1O
inactive: Potency [1] | Potency [2] | Potency [3] | Potency [4] | outcome [5] | Potency [6] | outcome [7] | Potency [8] | outcome [9] | Potency [19] | outcome [10] | outcome [11] | outcome [12] | Potency [13] | Potency [14] | activity change, positive = activation [15] -1.02% | outcome [16] | Potency [17] | outcome [18]

N#Cc1ccc(C(=O)O)cc1
inactive: Potency [1] | Potency [2] | Potency [3] | Potency [4] | outcome [5] | Potency [6] | outcome [7] | Potency [8] | outcome [9] | outcome [10] | outcome [11] | outcome [12] | Potency [13] | Potency [14] | activity change, positive = activation [15] 1.83% | outcome [16] | Potency [17] | outcome [18]

COC(=O)[C@@H]1[C@H]2C[C@H]3c4[nH]c5ccccc5c4CCN3C[C@@H]2CC[C@@H]1O
active: activity change, positive = activation [15] 33.5% [at 42.5 µM]
inactive: outcome [20] | Potency [1] | Potency [2] | Potency [3] | Potency [4] | outcome [5] | outcome [7] | Potency [8] | outcome [9] | Potency [19] | outcome [10] | Potency [13] | Potency [14] | outcome [16] | Potency [17] | outcome [18]

CCN(CC)CC(=O)Nc1c(C)cccc1C
inactive: outcome [20] | Potency [1] | Potency [4] | outcome [7] | Potency [8] | outcome [9] | Potency [19] | outcome [10] | Potency [13] | Potency [14] | outcome [16] | outcome [18]

C=C(C)C(=O)OCCNC(C)(C)C
inactive: Potency [1] | Potency [2] | Potency [3] | Potency [4] | outcome [5] | Potency [6] | outcome [7] | Potency [8] | outcome [9] | Potency [19] | outcome [10] | outcome [11] | outcome [12] | Potency [13] | Potency [14] | activity change, positive = activation [15] -2.14% | outcome [16] | Potency [17] | outcome [18]

C=C(C)C(=O)OCCOP(=O)(O)OCCOC(=O)C(=C)C
inactive: Potency [1] | Potency [2] | Potency [3] | Potency [4] | outcome [5] | Potency [6] | outcome [7] | Potency [8] | outcome [9] | Potency [19] | outcome [10] | outcome [11] | outcome [12] | Potency [13] | Potency [14] | activity change, positive = activation [15] 5.76% | outcome [16] | Potency [17] | outcome [18]

O=S(=O)(O)CCN1CCN(CCO)CC1
inactive: Potency [1] | Potency [2] | Potency [3] | Potency [4] | outcome [5] | Potency [6] | outcome [7] | Potency [8] | outcome [9] | Potency [19] | outcome [10] | outcome [11] | outcome [12] | Potency [13] | Potency [14] | activity change, positive = activation [15] 9.7% | outcome [16] | Potency [17] | outcome [18]

CC(C)(C)NC(N)=O
inactive: Potency [1] | Potency [2] | Potency [3] | Potency [4] | outcome [5] | Potency [6] | outcome [7] | Potency [8] | outcome [9] | outcome [10] | outcome [11] | outcome [12] | Potency [13] | Potency [14] | activity change, positive = activation [15] 2.65% | outcome [16] | Potency [17] | outcome [18]

CC(C(=O)O)c1ccc2c(c1)CC(=O)c1ccccc1S2 (stereo not drawn)
inactive: Potency [1] | Potency [2] | Potency [3] | Potency [4] | outcome [5] | Potency [6] | outcome [7] | Potency [8] | outcome [9] | Potency [19] | outcome [10] | outcome [12] | Potency [13] | Potency [14] | activity change, positive = activation [15] 4.13% [at 42.5 µM] | outcome [16] | Potency [17] | outcome [18]
